Experimental data from PubChem BioAssay (NCI).
This is part of a sample that, as a whole, favours compounds with a hit. Of some 79,000 tested, about 15% had one in any assay. Calls of active or inactive are those of the source. Rule as the data show it: active = growth inhibition above about 70%; inactive = the rest.

Columns and labels:
[1] = NCI Yeast Anticancer Drug Screen. Data for the rad50 strain (AID 155);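 also: 0% = growth of vehicle-only cultures of the same strain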; conditions: S. cerevisiae rad50 strain growth inhibition; at 50.0 µM; stronger effect = higher value
How it was run: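 Genetically altered yeast (DNA repair pathway); compound treatment; growth inhibition vs vehicle ctrl.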

[2] = NCI Yeast Anticancer Drug Screen. Data for the mec2-1 strain (AID 157); conditions: S. cerevisiae mec2-1 strain, at 50.0 µM, stronger effect = higher value
How it was run: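 Test agents were screened against the mec2-1 yeast strain, with defined DNA repair or cell cycle alteration. Growth was scored as inhibition against vehicle-only controls.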

[3] = NCI Yeast Anticancer Drug Screen. Data for the sgs1 mgt1 strain (AID 161);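 also: 0% = growth of cultures given vehicle only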; conditions: S. cerevisiae sgs1 mgt1 strain, at 50.0 µM, stronger effect = higher value
How it was run: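 Read-out: growth inhibition vs vehicle controls. Cells: mutant yeast strain deficient in DNA damage repair.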

[4] = NCI Yeast Anticancer Drug Screen. Data for the cln2 rad14 strain (AID 165);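 also: 0% = growth equal to vehicle treated cultures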; conditions: S. cerevisiae cln2 rad14 strain, at 50.0 µM, stronger effect = higher value
How it was run: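 Growth of compound-exposed yeast (cln2 rad14 genotype) measured and expressed as inhibition relative to vehicle.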

[5] = NCI Yeast Anticancer Drug Screen. Data for the bub3 strain (AID 167); conditions: S. cerevisiae bub3 mutant strain, at 50.0 µM, stronger effect = higher value
How it was run: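 Yeast carrying a defined mutation is treated with each compound, and growth is compared with that of vehicle-exposed cells to give inhibition.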

[6] = NCI Yeast Anticancer Drug Screen. Data for the mlh1 rad18 strain (AID 175); conditions: S. cerevisiae mlh1 rad18 strain growth inhibition; at 50.0 µM; stronger effect = higher value
How it was run: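 In this whole-cell yeast screen, a strain with altered DNA damage repair is challenged with compound, and its growth is measured against matched vehicle-treated controls.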

Measured: growth inhibition

Nc1ncnc2c1c1cncnc1n2C1OC(CO)C(O)C1O (stereo unspecified)
inactive: [1] 9.55% | [2] -4.75% | [3] -9.55% | [4] 16.1% | [5] 7.45% | [6] 17.1%

O=C1/C(=C/c2ccccc2)CN(C(=O)CCN2CCOCC2)C/C1=C\c1ccccc1
inactive: [1] 34.2% | [2] 7.15% | [4] 31.6% | [5] 66.8%
active: [3] 73% | [6] 86.8%

O=c1c(Cc2ccccc2)c(O)cc2n1CCC2
inactive: [1] -14.5% | [2] -14.4% | [3] -10.7% | [4] 8.75% | [5] -5.25% | [6] -10.9%

CCOC(=O)c1ccc(N=C2C(=S)N(c3ccc(C(=O)OCC)cc3)C(=N)N2/N=C/c2ccccc2)cc1
inactive: [1] 19.4% | [2] 13.4% | [3] 11.5% | [4] -4.55% | [5] 31.9% | [6] 1.95%

OCCCNCc1ccccc1
inactive: [1] -36.8% | [2] -23.4% | [3] -20.1% | [4] -32.4% | [5] -32.9% | [6] -21.1%

c1ccc(-c2nnn(-n3nnc(-c4ccccc4)n3)n2)cc1
inactive: [1] -13% | [2] 12.3% | [3] 10.9% | [4] -5.55% | [5] 1.3% | [6] 25.5%

O=c1c(SCc2ccccc2Cl)c(SCc2ccccc2Cl)cnn1-c1ccccc1
inactive: [1] 10.7% | [2] -3.05% | [3] 12.6% | [4] 23.4% | [5] 7.15% | [6] 1.45%

Cc1ccc(S(=O)(=O)NN=C2CCCCCC2)cc1
inactive: [1] 8.65% | [2] 7.55% | [3] 8.75% | [4] -24.9% | [5] -12.4% | [6] 5.65%

COC(=O)C(=O)C(C(=O)C(=O)Nc1ccc([N+](=O)[O-])cc1)c1nc2ccccc2[nH]c1=O (stereo unspecified)
inactive: [1] 10.1% | [2] -5.95% | [3] 19.5% | [4] 15.4% | [5] 11.7% | [6] 29.5%

COCC/C=C/CCl
inactive: [1] -8.75% | [2] -22.6% | [3] -8.35% | [4] -8.95% | [5] -7.65% | [6] 5.1%

CN(C)CCN1C(=O)CC[C@@]2(C)C1=CC[C@@H]1[C@@H]2CC[C@@]2(C)[C@H]1CC[C@]2(C)O
inactive: [1] -21.7% | [2] -12.8% | [3] -18.6% | [4] -11.1% | [5] -0.1% | [6] -9.15%

O=C1NN(c2ccccc2)C(=O)C2C3c4ccccc4C(c4ccccc43)C12 (stereo unspecified)
inactive: [1] 2.45% | [2] -6.8% | [3] 0.7% | [4] -3.3% | [5] -2.4% | [6] 2.85%

O=c1[nH]c(C(Cl)(Cl)Cl)nc2ccc(Cl)cc12
inactive: [1] -0.3% | [2] 8.6% | [3] -1.95% | [4] 11.8% | [5] -10.1% | [6] -12.1%

CC1(C)CC(=NNC(N)=S)CC(C)(C)N1
inactive: [1] 1.3% | [2] -7.2% | [3] 14.3% | [4] -51.9% | [5] -16.2% | [6] -0.95%

C#CCNC(=O)NCCCl
inactive: [1] 18.9% | [2] -3.45% | [3] -0.3% | [4] -34.1% | [5] 27.9% | [6] 2.65%

c1ccc(C2=NCC(c3ccccc3)(C3(c4ccccc4)SCCCS3)O2)cc1 (stereo unspecified)
inactive: [1] 30.8% | [2] 5.15% | [3] 12.7% | [4] -13.8% | [5] -3.35% | [6] 6.55%

OC(CC1CCCCN1)c1ccc2c(c1)oc1ccccc12 (stereo unspecified)
inactive: [2] 56.9% | [3] 62.2% | [4] 56.2%
active: [1] 71.7% | [5] 73.8% | [6] 75.6%

CCOCC(Cl)C(OCC)OCC (stereo unspecified)
inactive: [1] 0.45% | [2] 6.5% | [3] -5.4% | [4] -20.1% | [5] 2.85% | [6] -1.1%

C/C(CC(=O)Nc1ccccc1[N+](=O)[O-])=N\NC(N)=O
inactive: [1] 14.1% | [2] -15.8% | [3] -18.1% | [4] 27.4% | [5] -23.1% | [6] -2.9%

COC(=O)c1ccc(C(=O)OC)nc1
inactive: [1] -7.45% | [2] -2.1% | [3] -0.2% | [4] -36.6% | [5] -25.6% | [6] -3.55%

O=[N+]([O-])c1ccc(NN=C2CN3CCN(C2)c2ccccc23)c([N+](=O)[O-])c1
inactive: [1] 35.4% | [2] 20.1% | [3] 59.8% | [4] 40.8% | [5] 40.6% | [6] 35.1%

Cc1ccc2ccccc2c1Br
inactive: [1] -4.55% | [2] -0.85% | [3] 1.6% | [4] -14.8% | [5] -3.2% | [6] -8.55%

O=[N+]([O-])c1ccc2oc(=Nc3ccccc3)c(Nc3ccccc3)nc2c1
inactive: [1] -21.4% | [2] 11.4% | [3] -18.6% | [4] 15.9% | [5] 6.75% | [6] 6.25%

CC(C)=CC1CCc2ccccc2N1S(=O)(=O)c1ccc(C)cc1 (stereo unspecified)
inactive: [1] 31.8% | [2] 0.25% | [3] -14.9% | [4] -8.7% | [5] -31.7% | [6] -22.6%

N#CC(c1ccccc1)N(CCCCCCN(C(=O)c1ccccc1)C(C#N)c1ccccc1)C(=O)c1ccccc1 (stereo unspecified)
inactive: [1] 17.1% | [2] 37% | [3] 20.3% | [4] 13.1% | [5] 40.4% | [6] -29.1%

O=c1c[n+]([O-])c2ccccc2n1O
inactive: [1] 10.8% | [2] -3.75% | [3] 3.75% | [4] -27.1% | [5] -5.7% | [6] 11.8%

CN(C)Cc1ccc2ccccc2c1CC(O)(c1ccccc1)c1ccccc1
inactive: [1] 26.3% | [2] -2.05% | [3] 9.55% | [4] 2.25% | [5] 0.85% | [6] 7.35%

CNC(=O)OCc1c(COC(=O)NC)c(C)n(-c2ccc3c(c2)OCO3)c1C
inactive: [1] -3.2% | [2] -6.95% | [3] 19.2% | [4] -0.45% | [5] 1.35% | [6] -40.3%

CN(C)c1ccc2c(c1)c1cc(N(C)C)ccc1n2Cc1ccccc1
inactive: [1] -2.05% | [2] -19.6% | [3] 12.2% | [4] -30.4% | [5] 1.95% | [6] -10.2%

Cc1cccc(C)c1Nc1ncnc2c1cnn2C
inactive: [1] -11.6% | [2] -12.5% | [3] -1.2% | [4] -6.55% | [5] 9.95% | [6] -13.9%

O=c1cc(-c2cccc(OC(F)(F)F)c2)[nH]c2cc3c(cc12)OCO3
inactive: [1] -6.25% | [2] 2.75% | [3] -5.05% | [4] 13.8% | [5] 19.7% | [6] -24.2%

COc1cc(C2c3cc4c(cc3OC(NCCc3ccccc3)C2C)OCO4)cc(OC)c1OC (stereo unspecified)
inactive: [1] -15.8% | [2] -41.4% | [3] -0.3% | [4] -25.4% | [5] 0.6% | [6] 11.4%

O=C(/C=C/c1ccccc1)N/N=C/c1ccncc1
inactive: [1] 5.2% | [2] 24.9% | [3] 1.6% | [4] -9.2% | [5] -0.45% | [6] 11.3%

OC(COc1cccc(C(F)(F)F)c1)CN1CCN(c2ccccc2)CC1 (stereo unspecified)
active: [1] 83.7% | [2] 83% | [3] 93.5% | [4] 86.7% | [5] 75.4% | [6] 87.3%

Cc1cc(Cl)c(Cl)cc1NC(=O)c1ccc(Cl)cc1Cl
inactive: [1] 2.85% | [2] 6.9% | [3] 1.25% | [4] -0.95% | [5] -1.3% | [6] 17.6%

CCCSCCC(N)C(=O)O (stereo unspecified)
inactive: [1] -33.2% | [2] -15.9% | [3] 0.55% | [4] -5.7% | [5] -2.9% | [6] -4.95%

COc1ccc(C(c2c(O)c3ccccc3n(C)c2=O)c2c(O)c3ccccc3n(C)c2=O)cc1
inactive: [1] -39% | [2] -19.3% | [3] -25.9% | [4] -33.5% | [5] 1.1% | [6] -35.1%

BrC1CCC(OCc2ccccc2)C(OCc2ccccc2)C1 (stereo unspecified)
inactive: [1] -10.8% | [2] 7.25% | [3] 13.8% | [4] 8.85% | [5] 10.7% | [6] -0.95%

CC(=O)Nc1cc2c(cc1[N+](=O)[O-])-c1ccc([N+](=O)[O-])cc1C2=O
inactive: [1] 3.9% | [2] 4.4% | [3] 5.8% | [4] 3.2% | [5] 13% | [6] -9.8%

c1ccc(NCc2nc3ccccc3[nH]2)cc1
inactive: [1] -1.6% | [2] -7.55% | [3] -10.4% | [4] 24.3% | [5] 7.6% | [6] 1.15%

Nc1nc(N)c(N=Nc2cc(Cl)cc(Cl)c2)c(=O)[nH]1
inactive: [1] 24.2% | [2] 9.3% | [3] -12.3% | [4] -1.1% | [5] 3.15% | [6] 8.8%
